The record followed here is PubChem BioAssay.

As a reminder, the viability is a read-out of living cells in per cent, often relative to untreated cells. What is called inhibition is the drop in the measured response relative to a control, in per cent.

Values joined by “and” are separate entries in the source; they are usually repeats but may differ in a detail not shown here. Equal values may be shown once. Active and inactive are the calls of the source. Unless noted, no rule for the calls is given here.

System in one experiment: not listed separately
As to the kind of experiment: P. berghei load reduction in hepatocytes – cell-based, HepG2, luciferase luminescence, HepG2 viability, primary screen (AID 624349; in the data active = parasite load remaining mostly below about 12%, no sharp cut-off; inactive = mostly above about 10%;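 also: 100% = mean of DMSO negative control wells on the same plate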). The note with it: P. berghei liver stage in HepG2, luciferase luminescence, concentration not given here; parasite load remaining: stronger effect = lower value; viability: measured here: HepG2 viability without parasites.
As to `C#C[C@]1(O)CC[C@H]2[C@@H]3CCc4cc(OC)ccc4[C@H]3CC[C@@]21C`, the parasite load remaining was 48% (inactive) and 32.2% (inactive); the viability is 96.9% and 76.9%.
As for `Oc1ccc(OCc2ccccc2)cc1`, the parasite load remaining was 144% (inactive) and the viability is 102%.
The corresponding values for `O=C(CCCCC(=O)Nc1c(I)cc(I)c(C(=O)O)c1I)Nc1c(I)cc(I)c(C(=O)O)c1I` are 81.3% (inactive) and 93.2%.
With `CCCc1c(OCCCCc2nn[nH]n2)ccc(C(C)=O)c1O`, the parasite load remaining was 103% (inactive) and the viability came out at 65.9%.
`CNNCc1ccc(C(=O)NC(C)C)cc1`: the parasite load remaining was 101% (inactive) and 80.5% (inactive) and 21.4% (inactive); the viability is 76.9% and 70.8% and 66.5%.
For the compound `C[C@H](N)[C@H](O)c1cccc(O)c1`, the parasite load remaining is 9.16% (inactive) and 99.4% (inactive) and 51.4% (inactive); the viability is 46.8% and 91.2% and 209%.

The test system of a further experiment is Hepatitis C virus NS3 helicase. As to the kind of experiment: blockers of NS3h binding to ssDNA – biochemical, fluorescence polarization, LOPAC1280 library, primary screen (AID 687035; in the data active = inhibition above about 37%). The note with it: Purified HCV NS3 helicase, Cy5-dT15 ssDNA binding fluorescence polarization; stronger effect = higher value; concentration not given here. (Polarisation of emitted light reports the rotation of a fluorescent probe.)
`Cc1cc2c(C(C)C)c(O)c(O)c(C=O)c2c(O)c1-c1c(C)cc2c(C(C)C)c(O)c(O)c(C=O)c2c1O`: the inhibition is -1% (inactive).
On the same count and under the same terms, to `CCc1c(C)[nH]c2c1C(=O)C(CN1CCOCC1)CC2` (configuration not stated) belongs -4% (inactive); to `Cc1cccc(C)c1NC(=O)C(C)N` (configuration not stated), -5% (inactive).

System in another experiment: not listed separately
Put plainly: compounds altering Cy5-DNA-NS3h complex signal – biochemical, LOPAC1280, artefact control for HCV NS3 helicase inhibitor project (AID 687037). Conditions: Cy5-DNA-NS3h complex fluorescence interference counterscreen. On the technique in general: Counterscreens check selectivity or assay interference.
Regarding `Cc1cc2c(C(C)C)c(O)c(O)c(C=O)c2c(O)c1-c1c(C)cc2c(C(C)C)c(O)c(O)c(C=O)c2c1O`, the fluorescence ratio (interference) was 0.9 (inactive).
Turning to `CCc1c(C)[nH]c2c1C(=O)C(CN1CCOCC1)CC2` (configuration not stated), the fluorescence ratio (interference) was 0.9 (inactive).
On the same count and under the same terms, to `Cc1cccc(C)c1NC(=O)C(C)N` (configuration not stated) belongs 1 (inactive).

System in another experiment: not listed separately
As to the kind of experiment: signal quenchers or enhancers, Cy5 substrate/SSB – biochemical, NIH Clinical Collection, E. coli SSB, artefact control for HCV NS3 helicase inhibitor project (AID 743268). Conditions: Cy5-oligo bound E. coli SSB, fluorescence interference.
Regarding `CC(C)(C(=O)c1cccnc1)c1cccnc1`, the fluorescence ratio was 1.03 (inactive).
On the same count and under the same terms, to `CCc1c(C)[nH]c2c1C(=O)C(CN1CCOCC1)CC2` (configuration not stated) belongs 1.09 (inactive).
The same measure, in the same setting: to `CC(C)(C)NC(=O)[C@H]1CC[C@H]2[C@@H]3CC[C@H]4NC(=O)C=C[C@]4(C)[C@H]3CC[C@]12C` belongs 1.05 (inactive); to `CCC(=O)O[C@]1(C(=O)SCF)[C@H](C)C[C@H]2[C@@H]3C[C@H](F)C4=CC(=O)C=C[C@]4(C)[C@@]3(F)[C@@H](O)C[C@@]21C`, 1 (inactive); to `CCCOc1ccc(C(=O)OCCN(CC)CC)cc1N`, 0.101 (active).
Still for that read-out and setting: to `N#Cc1ccc(C(c2ccc(C#N)cc2)n2cncn2)cc1` belongs 1 (inactive).
For the compound `CCC1=C(C)CN(C(=O)NCCc2ccc(S(=O)(=O)NC(=O)NC3CCC(C)CC3)cc2)C1=O` (configuration not stated), the fluorescence ratio was 0.97 (inactive).
The same measure, in the same setting: to `COc1cc(C)nc(-n2nc(C)cc2OC)n1` belongs 0.95 (inactive).
On to `CN1CCC(=C2c3ccccc3CCc3sccc32)CC1`, for which the fluorescence ratio is 0.99 (inactive).
Regarding `Cc1cccc(C)c1NC(=O)C(C)N` (configuration not stated), the fluorescence ratio was 1.05 (inactive).
`COc1cc(OC)c(C(=O)CCCN2CCCC2)c(OC)c1`: the fluorescence ratio is 1.02 (inactive).
Turning to `CCOc1cc(CC(=O)N[C@@H](CC(C)C)c2ccccc2N2CCCCC2)ccc1C(=O)O`, the fluorescence ratio is 1.02 (inactive).
On the same count and under the same terms, the figure for `O=C(O)/C=C/c1ccc(Cn2ccnc2)cc1` is 1.05 (inactive); for `Nc1[nH]c(=O)ncc1F` it is 1.01 (inactive); for `C#C[C@]1(O)CC[C@H]2[C@@H]3CCc4cc(OC)ccc4[C@H]3CC[C@@]21C` it is 1 (inactive).
In the case of `CCCc1c(OCCCCc2nn[nH]n2)ccc(C(C)=O)c1O`, the fluorescence ratio was 1.03 (inactive).
On the same count and under the same terms, the figure for `CNNCc1ccc(C(=O)NC(C)C)cc1` is 1.04 (inactive).

For the next experiment, the system named is Hepatitis C virus NS3 helicase. Put plainly: blockers of NS3h binding to DNA – biochemical, fluorescence polarization, NIH Clinical Collection, primary screen (AID 743270). Conditions: NS3 helicase binding to Cy5-dT15 DNA, stronger effect = higher value, concentration not given here.
On to `CC(C)(C(=O)c1cccnc1)c1cccnc1`, for which the inhibition is 1.36% (inactive).
With `CCc1c(C)[nH]c2c1C(=O)C(CN1CCOCC1)CC2` (configuration not stated), the inhibition is -1.36% (inactive).
For the compound `CC(C)(C)NC(=O)[C@H]1CC[C@H]2[C@@H]3CC[C@H]4NC(=O)C=C[C@]4(C)[C@H]3CC[C@]12C`, the inhibition was 0.4% (inactive).
Same read-out and setting: the figure for `CCC(=O)O[C@]1(C(=O)SCF)[C@H](C)C[C@H]2[C@@H]3C[C@H](F)C4=CC(=O)C=C[C@]4(C)[C@@]3(F)[C@@H](O)C[C@@]21C` is 5.94% (inactive).
The same measure, in the same setting: to `CCCOc1ccc(C(=O)OCCN(CC)CC)cc1N` belongs -4.09% (inactive).
On to `N#Cc1ccc(C(c2ccc(C#N)cc2)n2cncn2)cc1`, for which the inhibition is 2.77% (inactive).
As for `CCC1=C(C)CN(C(=O)NCCc2ccc(S(=O)(=O)NC(=O)NC3CCC(C)CC3)cc2)C1=O` (configuration not stated), the inhibition is -1.09% (inactive).
Turning to `COc1cc(C)nc(-n2nc(C)cc2OC)n1`, the inhibition is -0.22% (inactive).
Still for that read-out and setting: the figure for `CN1CCC(=C2c3ccccc3CCc3sccc32)CC1` is -1.98% (inactive).
Still for that read-out and setting: the figure for `Cc1cccc(C)c1NC(=O)C(C)N` (configuration not stated) is -5.15% (inactive); for `COc1cc(OC)c(C(=O)CCCN2CCCC2)c(OC)c1` it is -3.56% (inactive).
Regarding `CCOc1cc(CC(=O)N[C@@H](CC(C)C)c2ccccc2N2CCCCC2)ccc1C(=O)O`, the inhibition is 5.94% (inactive).
Same read-out and setting: the figure for `O=C(O)/C=C/c1ccc(Cn2ccnc2)cc1` is -2.77% (inactive); for `Nc1[nH]c(=O)ncc1F` it is -6.73% (inactive); for `C#C[C@]1(O)CC[C@H]2[C@@H]3CCc4cc(OC)ccc4[C@H]3CC[C@@]21C` it is 3.56% (inactive).
Consider `CCCc1c(OCCCCc2nn[nH]n2)ccc(C(C)=O)c1O`, for which the inhibition was 5.15% (inactive).
On the same count and under the same terms, to `CNNCc1ccc(C(=O)NC(C)C)cc1` belongs 1.19% (inactive).
